Experimental data as given in PubChem BioAssay AID435006 (Sanford-Burnham Center for Chemical Genomics, 2010).
About 1,100 (85%) of roughly 1,300 compounds were called active. No stated cut-off is given here; in the data, active means inhibition above about 48%; inactive means the rest. The set was probably picked from earlier hits. A selection follows.

Test: yeast-expressed human NALP3 blockade – luminescence, single concentration, confirmation (AID 435006)
Conditions: yeast expressing human NALP3, luminescence; at 10 µM; stronger effect = higher value

Structure (SMILES)	inhibition
N#Cc1nc(COc2ccc(Cl)cc2)oc1N1CCCC1	30.3% (inactive)
CCc1noc(C)c1C(=O)Nc1nc2ccc(OC)cc2s1	78.5% (active)
O=[N+]([O-])c1cccc(/C=N/Nc2ncc(Br)cn2)c1	72.2% (active)
O=C(Nc1ccccc1)c1cc2ccccc2[nH]1	73.6% (active)
CC(C)C(=O)Nc1ccc2c(c1)oc1ccccc12	2.95% (inactive)
Cc1csc(NC(=S)Nc2cccc(Cl)c2)n1	-12% (inactive)
Cc1cc(C)c(/C=C2\C(=O)Nc3ccccc32)[nH]1	51.8% (active)
CC(C)(c1ccccc1)c1ccc(OCCN)cc1	71.8% (active)
CC1(C)CCSC(/C=C/c2ccccc2)=N1	87.4% (active)
CCCCCCC12CCC(C(=O)O)(CC1)CC2	66.8% (active)
Nc1c(-c2cccc(Cl)c2)cnn1-c1cccc([N+](=O)[O-])c1	61.2% (active)
CCOC(=O)c1c(C)[nH]c(C(=O)COc2ccc3c(c2)OCO3)c1C	47% (inactive)
O=C(Nc1ccc(Oc2ccccc2)cc1)c1ccco1	44.5% (inactive)
Cn1c(=O)c(C(=O)Nc2ncccn2)c(O)c2ccccc21	60.5% (active)
O=C1C=C(c2ccc(Cl)cc2)C(=O)N1Nc1ccccc1	55% (active)
Cc1ccc(OCc2nc3ccccc3n2C)cc1	78.3% (active)
COc1cc(N2C(=O)CSC2=S)cc(OC)c1OC	58.7% (active)
CN(C)c1ccnc2sc(C(=O)c3ccccc3)c(N)c12	68% (active)

Structure (SMILES)	inhibition
COc1cccc(/C=N/Nc2cc(C)nc(-c3ccccc3O)n2)c1O	25.5% (inactive)
CCSc1nc2sc3c(c2c(=O)n1-c1ccc(C)cc1)CCN(C)C3	69.4% (active)
O=C(Nc1ccc2oc(-c3ccccc3F)nc2c1)c1ccco1	82.2% (active)
O=C(NCc1ccc2c(c1)OCO2)c1c(O)nc2sccn2c1=O	75.2% (active)
O=C(CC(O)(C(F)(F)F)C(F)(F)F)Nc1ccc(Cl)c(Cl)c1	97.9% (active)
CC(C)Sc1ncnc2c1cnn2-c1ccccc1	48.7% (active)
CN=C1C=C/C(=N/N=c2\ccn(O)cc2C)C=C1C	57.2% (active)
Cc1ccc2cccc(S(=O)(=O)N3CCN(c4ccccc4F)CC3)c2n1	65.9% (active)
O=[N+]([O-])c1c(NCCO)cc(Sc2nc3ccccc3s2)c2nonc12	62.6% (active)
O=C(Oc1c(-c2ccco2)oc2ccccc2c1=O)c1cccnc1	78.3% (active)
CC(C)C(=O)N1CCN(CCN=CC2=C(O)CC(c3ccco3)CC2=O)CC1 (stereo not given)	74.3% (active)
C[C@@H]1C[C@@H]2O[C@H]2/C=C\C=C\C(=O)Cc2c(Cl)c(O)cc(O)c2C(=O)O1	72.4% (active)
Cc1ccc(O)c(NC(=O)c2cc(-c3ccco3)on2)c1	76% (active)
Fc1ccccc1-c1cc2cc3c(cc2cn1)OCO3	51.1% (active)
Cc1ccc(-c2nn(C(C)(C)C)c3ncnc(N)c23)cc1	86.7% (active)
Cc1c(C(=O)N2CCCc3ccccc32)oc2ccccc12	47.6% (inactive)
N#Cc1nc(Cc2ccccc2)oc1NCCc1ccccc1	48.6% (active)
